# Assay results: PubChem BioAssay (NCATS)
# Records with an inconclusive call do not appear. Values without a mark were called inactive. The call rests on the fitted dose curve; in most records, active means well fitted activation curve with a large enough effect; inconclusive means small, poorly fitted or top-dose-only effect; inactive means flat fitted curve, though single readings scatter. Where a SMILES comes first, the peptide text is derived from it. [ ]: non-standard residue; d: D form. PhLac = O=C(O)[CH](O)Cc1ccccc1; NMeV = CN[CH](C(=O)O)C(C)C
# Test: Primary redox qHTS assay for identification of artifact compounds. (AID 1845223);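 further: 0% = DMSO and 100% = reference compound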
# Settings: Amplex Red/HRP redox cycling with DTT, fluorescence; series mostly up to 53.8 µM; redox activity (% of DA3003): at the top concentration
# Summary of the method: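 Redox-cycling detection via DTT (250 uM final) oxidation coupled to Amplex Red (25 uM)/HRP (250 mU/mL) in HBSS. 15 min preincubation plus 30 min after DTT, room temperature. Ex/Em 525/598 nm; 4-parameter Hill fit against DMSO and 10 uM DA3003.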
row,Structure (SMILES),redox activity (% of DA3003)
1,O=C(O[C@@H]1O[C@H](CO)[C@@H](O)[C@H](O)[C@H]1O)c1c(O)cc(O)cc1/C=C/c1ccccc1,-1.01% [at 25.6 µM]
2,C[C@@H]1CC[C@]2(C(=O)O)CC[C@]3(C(=O)O)C(=CCC4[C@@]5(C)CC[C@H](O[C@@H]6O[C@@H](C)[C@H](O[C@@H]7O[C@H](CO)[C@@H](O)[C@H](O)[C@H]7O)[C@@H](O)[C@H]6O)C(C)(C)C5CC[C@]43C)C2[C@H]1C (some centres not stated),-10.2% [at 25.6 µM]
3,COC1C=C([C@@H]2CC=C3[C@@]4(C)C(CC[C@]32C)[C@@]2(C)C=CC(=O)C(C)(C)C2C[C@H]4OC(C)=O)C(=O)O1 (some centres not stated),7.14% [at 25.6 µM]
4,Cc1cc(Nc2ncc(Cl)c(Nc3ccccc3S(=O)(=O)C(C)C)n2)c(OC(C)C)cc1C1CCNCC1,11.7%
5,CN1CC[C@@H](NC(=O)Nc2ccc(C#N)cc2)C[C@@H]1c1nc2ccccc2[nH]1,-3.12%
6,O=C(/C=C/c1ccc(O)cc1)OCC1=C[C@@H](O)[C@@H]2C=CO[C@@H](O[C@@H]3O[C@H](CO)[C@@H](O)[C@H](O)[C@H]3O)[C@H]12,-0.336% [at 25.6 µM]
7,C1CCN2CC3C[C@@H](CN4CCCC[C@@H]34)[C@H]2C1,-10.9%
8,C=C1CC[C@@H]2[C@](C)(CO[C@@H]3O[C@H](CO)[C@@H](O)[C@H](O)[C@H]3O)CCC[C@@]2(C)[C@@H]1CCC1=CCOC1=O,15.2% [at 25.6 µM]
9,CC1(C)NC2N(C1=O)c1ccccc1C2(O)CC(C(=O)O)n1cnc2ccccc2c1=O (configuration not stated),-4.35% [at 25.6 µM]
10,C=CC(C)(O)CC/C=C(\C)C(=O)OCC1OC(OC2CCC3(C)C(CCC4(C)C3CC=C3C5CC(C)(C)C(O)CC5(C(=O)O)CCC34C)C2(C)C)C(O)C(OC2OC(CO)C(O)C(OC3OC(CO)C(O)C(OC4OC(COC5OC(CO)C(O)C(O)C5O)C(O)C(O)C4O)C3O)C2O)C1O (configuration not stated),18.5% [at 11.5 µM]
11,CC(=O)N1CCN(NC(=O)c2ccc(F)cc2)CC1,-5.82%
12,C=CC1(C)C=C2C(O)CC3C(C)(C(=O)O)CCCC3(C)C2CC1 (configuration not stated),19.9%
13,CCNC(=O)[C@H]1O[C@H](n2cnc3c(NCC(c4ccccc4)c4ccccc4)nc(C(=O)NCCNC(=O)NC4CCN(c5ccccn5)CC4)nc32)[C@H](O)[C@@H]1O,1.7%
14,CC(C)C(C(=O)N1CCCC1C(=O)O)N(C)C(=O)C(O)Cc1ccccc1 (configuration not stated) (H-[PhLac]-[NMeV]-Pro-OH; configuration not given here),1.65%
15,CC(=O)OC1C=C(C(=O)O)C2(CO)CCC(C)C(C)(CCc3ccoc3)C2C1 (configuration not stated),4.91% [at 25.6 µM]
16,C/C=C(\C)C(=O)O[C@@H]1CC2[C@@H](CC=C3C[C@@H](O[C@H]4C[C@H](OC)[C@H](O[C@H]5C[C@H](OC)[C@H](O[C@H]6C[C@H](OC)[C@H](O[C@H]7C[C@@H](OC)[C@H](O[C@@H]8O[C@H](CO)[C@@H](O)[C@H](O)[C@H]8O)[C@@H](C)O7)[C@@H](C)O6)[C@@H](C)O5)[C@@H](C)O4)CC[C@@]32C)[C@@]2(O)CC[C@H](C(C)=O)[C@@]12C (some centres not stated),-9.41% [at 11.5 µM]
17,CC1(CO)CC2C(O)C(=O)C3(CO)CC3(C)C2C1 (configuration not stated),-13.1%
18,CCC(C)(O)C(O)C(=O)OCc1ccc(O[C@@H]2O[C@H](CO)[C@@H](O)[C@H](O)[C@H]2O)c(OC)c1 (some centres not stated),-1.23% [at 25.6 µM]
19,N#Cc1ccnc(N2C(=O)CC[C@H]2C(=O)N(c2cncc(F)c2)[C@H](C(=O)NC2CC(F)(F)C2)c2ccccc2Cl)c1,13.4%
20,C=C(C)[C@H]1C[C@@H](O)C(=C)CC[C@@H](O)C(=C)[C@@H](O)C1,-1.7%
21,C=C1CC[C@@H]2[C@](C)(CC[C@H](O)[C@@]2(C)CCC=C(C)C)[C@@H]1Cc1c[nH]c2ccccc12,-7.23% [at 25.6 µM]
22,Cc1ccc(C(=O)Nc2ccc(Oc3cc4cnn(C)c4cc3-c3cn[nH]c3)c(F)c2)c(=O)n1-c1ccc(F)cc1,-7.68%
23,c1ccc(Cc2ncc3c(n2)CCNCC3)cc1,0.397%
24,C[C@@H]1C[C@H]2[C@@H]3CCC4=CC(=O)C=C[C@]4(C)[C@@]3(F)[C@@H](O)C[C@]2(C)[C@@]1(O)C(=O)COP(=O)(O)O,-2.85%
25,COC(=O)C1C(CC(C)=O)C=CC(O)C12Oc1cc(C)cc(O)c1C2=O (configuration not stated),15.4%
26,CC1(C)CC[C@]2(C(=O)O)CC[C@]3(C)C(=CCC4[C@@]5(C)CC[C@H](O[C@@H]6O[C@H](C(=O)O)[C@@H](O)[C@H](O)[C@H]6O)C(C)(CO)C5CC[C@]43C)C2C1 (some centres not stated),0.211% [at 25.6 µM]
27,CC1CCC2C(C)(C)C(O)CCC2(C)C12Cc1c(O)cc3c(c1O2)C(N)=NC3 (configuration not stated),-4.03%
